Reference: PubChem BioAssay AID1835 (Johns Hopkins Ion Channel Center, 2009)
About 750 (31%) of roughly 2,400 compounds were called active. This is one part of the list. A number with no mark means an inactive call.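 How the source made its calls: active means median signal gain over dofetilide-blocked control wells reaching their mean plus 3 SD, so readout 1 at least 0; inactive means the rest.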

The compounds below were run against Voltage-gated inwardly rectifying potassium channel KCNH2 (Homo sapiens) (UniProt Q12809) (assay: hERG protection against dofetilide inhibition, confirmation, cell-based, thallium flux, duplicate retest, dofetilide IC70 (AID 1835)). Conditions: hERG cell line, FluxOR thallium flux, dofetilide-blocked; at 10 µM; hits give high values.
Voltage-gated inwardly rectifying potassium channel KCNH2 (Homo sapiens), sequence (Q12809 whole entry, looked up): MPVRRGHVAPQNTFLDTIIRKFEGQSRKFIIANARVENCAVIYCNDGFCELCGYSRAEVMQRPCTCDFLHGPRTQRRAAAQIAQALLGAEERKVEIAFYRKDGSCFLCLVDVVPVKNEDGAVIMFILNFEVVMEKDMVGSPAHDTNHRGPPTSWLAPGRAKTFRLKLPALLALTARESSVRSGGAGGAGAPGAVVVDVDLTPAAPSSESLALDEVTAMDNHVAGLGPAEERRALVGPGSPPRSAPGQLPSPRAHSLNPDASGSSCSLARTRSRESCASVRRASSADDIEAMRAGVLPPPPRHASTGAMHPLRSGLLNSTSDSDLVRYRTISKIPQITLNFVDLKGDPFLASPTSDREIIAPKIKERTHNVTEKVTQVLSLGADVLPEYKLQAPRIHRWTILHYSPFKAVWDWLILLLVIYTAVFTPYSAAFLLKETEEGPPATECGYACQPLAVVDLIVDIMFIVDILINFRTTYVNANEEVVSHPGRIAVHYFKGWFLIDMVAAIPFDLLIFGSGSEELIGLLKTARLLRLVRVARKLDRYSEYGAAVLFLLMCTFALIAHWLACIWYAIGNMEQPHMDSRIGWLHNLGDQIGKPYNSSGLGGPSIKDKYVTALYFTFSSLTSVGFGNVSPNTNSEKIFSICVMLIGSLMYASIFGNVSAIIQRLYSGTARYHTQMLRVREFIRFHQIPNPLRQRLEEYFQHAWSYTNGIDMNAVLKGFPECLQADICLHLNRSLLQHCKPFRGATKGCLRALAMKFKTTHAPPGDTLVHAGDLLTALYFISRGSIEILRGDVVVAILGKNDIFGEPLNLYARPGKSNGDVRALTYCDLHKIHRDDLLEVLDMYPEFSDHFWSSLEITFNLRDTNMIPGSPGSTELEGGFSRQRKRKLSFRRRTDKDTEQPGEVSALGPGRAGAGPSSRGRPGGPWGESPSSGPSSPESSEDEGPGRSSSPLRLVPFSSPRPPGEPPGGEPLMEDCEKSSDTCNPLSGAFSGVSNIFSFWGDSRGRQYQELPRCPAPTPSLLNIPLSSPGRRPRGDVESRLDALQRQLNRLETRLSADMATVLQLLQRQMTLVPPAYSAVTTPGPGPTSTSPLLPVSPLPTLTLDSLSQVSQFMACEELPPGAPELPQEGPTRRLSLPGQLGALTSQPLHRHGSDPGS
`O=C(Nc1ccsc1C(=O)O)c1ccccc1Cl` gave an activity increase over dofetilide control, less the hit threshold of -16%. `COC(=O)C1=NN(C(=O)c2cccc(Br)c2)C(O)(c2ccc(Cl)cc2)C1` (stereo not given) was tested, and the activity increase over dofetilide control, less the hit threshold was 86% (active). For `C/C(N)=C(/C#N)C(=O)COC(=O)C1CCC(C(C)(C)C)CC1` (stereo not given), the activity increase over dofetilide control, less the hit threshold was -7%. Work on `O=C(CN(C(=O)CNS(=O)(=O)c1ccc(F)cc1)c1cccc(F)c1)NCC1CCCO1` (stereo not given) yielded an activity increase over dofetilide control, less the hit threshold of -17%. `O=C(OCc1ccc([N+](=O)[O-])cc1)c1cc2ccccc2oc1=O` gave an activity increase over dofetilide control, less the hit threshold of -25%. For `O=C(NC(=S)Nc1ccccc1Cl)c1ccco1`, the activity increase over dofetilide control, less the hit threshold was 18% (active). In the case of `COC(=O)c1sccc1NS(=O)(=O)c1ccc(F)cc1F`, the activity increase over dofetilide control, less the hit threshold is reported as 2% (active). `O=C(NC(=S)Nc1nc(-c2ccccc2)cs1)c1ccco1` was tested, and the activity increase over dofetilide control, less the hit threshold was 1% (active). For `Cc1cc(C(=O)NCc2ccc(S(N)(=O)=O)cc2)ccc1[N+](=O)[O-]`, the activity increase over dofetilide control, less the hit threshold was -15%. With `Cc1ccc(C2c3c(-c4ccccc4O)n[nH]c3C(=O)N2Cc2ccncc2)cc1` (stereo not given) the activity increase over dofetilide control, less the hit threshold was -3%. In the case of `Cn1nc(C(=O)Nc2ccc3c(c2)OCO3)c2ccccc2c1=O`, the activity increase over dofetilide control, less the hit threshold is reported as -16%. `O=c1[nH]c2ccc(S(=O)(=O)NCc3ccccc3)cc2[nH]1` was tested, and the activity increase over dofetilide control, less the hit threshold was -5%. `COc1ccc(C(=O)c2oc3ccccc3c2N)cc1` showed an activity increase over dofetilide control, less the hit threshold of -12%. `CC(=O)NC1C(Oc2ccccc2C)OC(CO)C(O)C1O` (stereo not given) showed an activity increase over dofetilide control, less the hit threshold of -10%. With `CC(C)OC(=O)c1c(NC(=O)c2ccco2)sc2c1CCCCC2` the activity increase over dofetilide control, less the hit threshold was -12%. `O=C(O)CSCc1c(F)cccc1Cl` gave an activity increase over dofetilide control, less the hit threshold of -7%. For `O=C(N=Nc1c(O)[nH]c2ccc([N+](=O)[O-])cc12)c1cc(-c2ccccc2Cl)nc2ccccc12`, the activity increase over dofetilide control, less the hit threshold was 97% (active). `O=C(c1ccc2c(c1)N(Cc1ccccc1F)C(=O)c1ccccc1S2(=O)=O)N1CCCC1` was tested, and the activity increase over dofetilide control, less the hit threshold was -10%. In the case of `Cc1ccc(C2C(C#N)=C(N)OC3=C2C(=O)CC(C)(C)C3)s1` (stereo not given), the activity increase over dofetilide control, less the hit threshold is reported as -4%. For `CCSc1nnc(NC(=O)Cn2cnc3c2c(=O)n(C)c(=O)n3C)s1`, the activity increase over dofetilide control, less the hit threshold was -22%. For `CS(=O)(=O)N(Cc1ccccc1)c1ccc(C(=O)Nc2ccc(C(N)=O)cc2)cc1`, the activity increase over dofetilide control, less the hit threshold was 82% (active). Compound `Cc1ccc(-c2noc(CCC(=O)NC3CCCC3)n2)cc1` has an activity increase over dofetilide control, less the hit threshold of -7%. Compound `NC(=O)C1CCN(C(=O)CC(c2ccccc2)c2ccccc2)CC1` has an activity increase over dofetilide control, less the hit threshold of -17%. For `CCOCCCn1c(=S)[nH]c2cc(C(=O)NCCOC)ccc2c1=O`, the activity increase over dofetilide control, less the hit threshold was -13%. In the case of `CCn1c(SC(C)C(=O)O)nc2sc3c(c2c1=O)CCC3` (stereo not given), the activity increase over dofetilide control, less the hit threshold is reported as 7% (active). For `Cc1cc(S(=O)(=O)N2CCOCC2)ccc1OCC(=O)NCc1ccco1`, the activity increase over dofetilide control, less the hit threshold was -7%. `Cc1ccc(C)c(OCc2cc(C(=O)N3CCNC(=O)C3)no2)c1` was tested, and the activity increase over dofetilide control, less the hit threshold was -7%. `COc1ccc(N2C(=O)CCC(C(=O)O)C2c2ccc(F)cc2)cc1` (stereo not given) gave an activity increase over dofetilide control, less the hit threshold of -5%. `COc1ccc(NC(=O)c2onc(C)c2Cl)cc1` was tested, and the activity increase over dofetilide control, less the hit threshold was -10%. `Cc1ccc(/C=C/C(=O)C2C(=O)c3ccccc3C2=O)cc1` was tested, and the activity increase over dofetilide control, less the hit threshold was 42% (active). With `CCCCCCC1CCC(C(=O)N2CCOCC2)CC1` (stereo not given) the activity increase over dofetilide control, less the hit threshold was -5%. For `COc1ccc(C(=O)O/N=C(\N)c2ccccn2)cc1[N+](=O)[O-]`, the activity increase over dofetilide control, less the hit threshold was -11%. Work on `O=C(COC(=O)c1cc[n+]([O-])cc1)Nc1cc([N+](=O)[O-])ccc1Cl` yielded an activity increase over dofetilide control, less the hit threshold of -20%. Compound `CCCSC(=S)c1c(C)[nH]n(-c2ccccc2)c1=O` has an activity increase over dofetilide control, less the hit threshold of 0%. `C=CCn1c(SCC(=O)Nc2cccc(C)c2)nnc1-c1cnccn1` gave an activity increase over dofetilide control, less the hit threshold of -18%. `Cc1ccc(OCCC(=O)OC(C)C(=O)NC2CC2)cc1` (stereo not given) was tested, and the activity increase over dofetilide control, less the hit threshold was -12%. `Nc1cc(-c2ccc(Br)cc2)[nH]n1` showed an activity increase over dofetilide control, less the hit threshold of -11%. In the case of `O=C(O)CCCCn1c(SCc2ccccc2Cl)nc2ccsc2c1=O`, the activity increase over dofetilide control, less the hit threshold is reported as 4% (active). `Cn1c(=O)c2sc3c(c2n(CC(=O)Nc2ccccc2)c1=O)COC(C)(C)C3` showed an activity increase over dofetilide control, less the hit threshold of -12%. With `Cc1cc2ccccn2c1C(=S)NC(=O)c1ccccc1` the activity increase over dofetilide control, less the hit threshold was 50% (active). Work on `Nc1ccc2oc(-c3ccccc3Cl)cc(=O)c2c1O` yielded an activity increase over dofetilide control, less the hit threshold of -3%. In the case of `CCN(c1ccccc1)S(=O)(=O)c1ccc(NC(=S)NC(=O)c2ccc(Br)o2)cc1`, the activity increase over dofetilide control, less the hit threshold is reported as 20% (active). Work on `O=C(OCCNc1ccc(C(F)(F)F)cc1[N+](=O)[O-])c1cc2ccccc2oc1=O` yielded an activity increase over dofetilide control, less the hit threshold of -10%. Compound `Cc1ccc2cc(CCNC(=O)C(=O)c3c(C)[nH]c4ccccc34)c(=O)[nH]c2c1` has an activity increase over dofetilide control, less the hit threshold of -20%. Work on `CCc1ccc(/C=c2\s/c(=C\C(=O)C(C)(C)C)[nH]c2=O)cc1` yielded an activity increase over dofetilide control, less the hit threshold of -6%. `Cn1c(/N=C/c2c(O)ccc3ccccc23)nc2ccccc21` gave an activity increase over dofetilide control, less the hit threshold of -32%. Work on `COc1ccc(N(CC(=O)N2CCN(Cc3ccccc3)CC2)S(C)(=O)=O)cc1OC` yielded an activity increase over dofetilide control, less the hit threshold of -3%. `Cc1c(C#N)c(O)[nH]c(=O)c1N=Nc1ccc(Br)cc1C(=O)O` was tested, and the activity increase over dofetilide control, less the hit threshold was 46% (active). In the case of `COc1ccc2nc(/N=C/c3c(C)[nH]n(-c4ccc(C)cc4C)c3=O)sc2c1`, the activity increase over dofetilide control, less the hit threshold is reported as 88% (active). For `CCOC(=O)C1=NN(C(=O)c2ccccc2)C(O)(c2ccc(C)cc2)C1` (stereo not given), the activity increase over dofetilide control, less the hit threshold was 1% (active).
